Experimental data published in PubChem BioAssay (NCI).
Compounds without any hit were thinned out: in the full panel of roughly 79,000, 15% have a hit. Cut-off read from the data, not from the text of the source: active = growth inhibition above about 70%; inactive = the rest.

Experiments:
[1] = NCI Yeast Anticancer Drug Screen. Data for the rad50 strain (AID 155);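 note: 0% = growth of vehicle-only cultures of the same strain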; settings: S. cerevisiae rad50 strain growth inhibition; at 50.0 µM; active compounds read high
Procedure, shortened: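 Growth of the mutant yeast was measured after compound exposure and referenced to vehicle-treated cultures.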

[2] = NCI Yeast Anticancer Drug Screen. Data for the mec2-1 strain (AID 157); settings: S. cerevisiae mec2-1 strain, at 50.0 µM, active compounds read high
Procedure, shortened: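 Strain: mec2-1 (DNA repair/cell cycle alteration). Compound exposure, then growth measured; inhibition expressed relative to vehicle.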

[3] = NCI Yeast Anticancer Drug Screen. Data for the sgs1 mgt1 strain (AID 161);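 note: 0% = growth of cultures given vehicle only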; settings: S. cerevisiae sgs1 mgt1 strain, at 50.0 µM, active compounds read high
Procedure, shortened: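 Inhibition of yeast growth, normalised to vehicle-treated controls, is reported for a strain bearing genetic alterations in DNA damage repair.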

[4] = NCI Yeast Anticancer Drug Screen. Data for the cln2 rad14 strain (AID 165);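 note: 0% = growth equal to vehicle treated cultures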; settings: S. cerevisiae cln2 rad14 strain, at 50.0 µM, active compounds read high
Procedure, shortened: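 Compounds are applied to the cln2 rad14 yeast strain, and growth is then compared with that of vehicle-treated cultures to give inhibition.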

[5] = NCI Yeast Anticancer Drug Screen. Data for the bub3 strain (AID 167); settings: S. cerevisiae bub3 mutant strain, at 50.0 µM, active compounds read high
Procedure, shortened: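 Whole-cell yeast assay. The mutant strain was incubated with compounds, and growth inhibition was determined by comparison with vehicle-treated cells.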

[6] = NCI Yeast Anticancer Drug Screen. Data for the mlh1 rad18 strain (AID 175); settings: S. cerevisiae mlh1 rad18 strain growth inhibition; at 50.0 µM; active compounds read high
Procedure, shortened: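 Read-out is yeast growth inhibition, calculated against vehicle-only controls. The compound was applied to a strain engineered with DNA damage repair alterations.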

Measured: growth inhibition

CCc1cccc(C)c1NC(=O)C(=O)CC(=O)CS(=O)(=O)c1ccc(C)cc1
inactive: [1] -13.4% | [2] -15.2% | [3] -6% | [4] -0.8% | [5] -8.8% | [6] 12.5%

CCCN(CCC)S(=O)(=O)c1ccc(NC(=O)Oc2cc(C)ccc2C(C)C)cc1
inactive: [1] 32.5% | [2] 1.75% | [3] 24.2% | [4] 21.5% | [5] -5.25% | [6] 14.8%

O=S(=O)(O)CCCCCO
inactive: [1] -6.45% | [2] -18.7% | [3] -15.7% | [4] -46.8% | [5] -2.85% | [6] -9.95%

O=C(O)CCSc1ccc([N+](=O)[O-])cc1
inactive: [1] -7.3% | [2] -18.6% | [3] -4.75% | [4] -44.1% | [5] -11.5% | [6] 52.6%

CC(C)(C)C(=O)[CH-]C(=O)C(F)(F)F.CC(C)(C)C(=O)[CH-]C(=O)C(F)(F)F.CC(C)(C)C(=O)[CH-]C(=O)C(F)(F)F.[Ru+3]
inactive: [1] 25.8% | [2] -4.65% | [3] 1.7% | [4] -1.35% | [5] 8.5% | [6] 24.4%

CCC(Cl)COP(=O)(OCC(Cl)CC)O/C(C)=C(/C)P(=O)(OCC(Cl)CC)OCC(Cl)CC (centres undefined)
inactive: [1] 32.9% | [2] 29.6% | [3] 42.4% | [4] 47.1% | [5] 8.6% | [6] 69%

COc1ccc(OC)c(COC(=O)c2ccccc2)c1COC(=O)c1ccccc1
inactive: [1] 26.1% | [2] 3.9% | [3] 20.2% | [4] 4.2% | [5] 1.6% | [6] 5.7%

O=C(CCc1cccs1)OC1CCCCC1
inactive: [1] 9% | [2] 7.05% | [3] 4.4% | [4] 13.6% | [5] 9.35% | [6] 20.9%

CC(=O)N[C@H](CO)[C@H](O)c1ccc([N+](=O)[O-])cc1
inactive: [1] -12.2% | [2] 10.1% | [3] 9% | [4] -47.6% | [5] 16.1% | [6] 19.6%

COCCCNC(=O)C1=CCCN(C)C1
inactive: [1] 6% | [2] -3.45% | [3] -3.55% | [4] -2.45% | [5] -1.55% | [6] -3.3%

NC1=NS(=O)(=O)Nc2nc(-c3ccc([N+](=O)[O-])o3)[nH]c21
inactive: [1] 50.5% | [2] -8.6% | [3] 26.1% | [4] 23.2% | [5] -2.7% | [6] 50.5%

CC(=O)Nc1c(CCCCc2ccccc2)[nH]c(=O)[nH]c1=O
inactive: [1] 1.8% | [2] 22.5% | [3] 25.8% | [4] 1.4% | [5] 17% | [6] -0.95%

COc1cccc(OC)c1OCC1CO1 (centres undefined)
inactive: [1] 6.95% | [2] 9.8% | [3] 0.2% | [4] -14.4% | [5] 2.3% | [6] 9.95%

O=C1C=C(Nc2ccc(Cl)cc2C(=O)c2ccccc2)c2ccccc2C1=O
inactive: [1] 3% | [2] -11.7% | [3] -6.9% | [4] 22.2% | [5] -6.55% | [6] -2.9%

COC(=O)C1C2CC3C(OC(=O)C31)C2OC(=O)[C@](OC)(c1ccccc1)C(F)(F)F (some centres undefined)
inactive: [1] 24.2% | [2] 20.9% | [3] 10.6% | [4] -25.4% | [5] 15.5% | [6] 28.6%

COc1ccc(C(=O)NC(=S)Nc2cccc([N+](=O)[O-])c2)cc1
inactive: [1] -7.3% | [2] 29.9% | [3] 35.5% | [4] -21.6% | [5] 24.6% | [6] 27.7%

O=C1CCC2(CC1)Cc1ccccc1C2O (centres undefined)
inactive: [1] -8.75% | [2] -8.45% | [3] 18% | [4] 29.4% | [5] -9.35% | [6] -5.5%

Cc1nc(N)nc2ccccc12
inactive: [1] 3.15% | [2] -25.3% | [3] -16% | [4] -5.8% | [5] -7.9% | [6] -16.1%

COc1ccc(-c2c(-c3ccccc3)oc(/N=C/c3ccccc3)c2-c2ccccc2)cc1
inactive: [1] 8.35% | [2] -0.75% | [3] 4.9% | [4] -2.8% | [5] 2.25% | [6] 13.8%

COc1ccc(OC(C)C(=O)O)cc1 (centres undefined)
inactive: [1] 13.2% | [2] 10.5% | [3] 3.5% | [4] -31.5% | [5] 13.3% | [6] 6.25%

OCC(O)C1OC2CC1Nc1ccccc1N2 (centres undefined)
inactive: [1] -30.6% | [2] -21.3% | [3] 9.6% | [4] 17.3% | [5] -15.1% | [6] -12.7%

C/C(CC1SCCCS1)=C(/C)CC1SCCCS1
inactive: [1] -34.8% | [2] -38.6% | [3] -23.1% | [4] -5% | [5] 2.25% | [6] -45%

Nc1ccc(S(=O)(=O)N(CCO)CCO)cc1
inactive: [1] -2.65% | [2] -28.2% | [3] -20.9% | [4] -6.95% | [5] -18.8% | [6] -12.3%

CN1C(=O)Cc2ccccc21
inactive: [1] 9.9% | [2] -7.25% | [3] -13.3% | [4] 11.5% | [5] 20.8% | [6] -1.05%

O=c1oc2nc(-c3ccccc3)[nH]c(=O)c2c(O)c1Cc1ccccc1
inactive: [1] 6.35% | [2] 2.75% | [3] 1.55% | [4] 8.7% | [5] 27.6% | [6] 26.9%

Br[C@H]1CC2CCC1C2 (some centres undefined)
inactive: [1] 23.1% | [2] -23.9% | [3] 2.9% | [4] 6.9% | [5] -6.1% | [6] 5.65%

CCCC1SC(=S)N(c2ccc(Cl)cc2)C1=O (centres undefined)
inactive: [1] 17.9% | [2] 22.1% | [3] 26.5% | [4] 9.2% | [5] -1.55% | [6] 9.9%

O=C1/C(=C/c2ccco2)CC/C1=C\c1ccco1
inactive: [1] 23.4% | [2] 15% | [3] 29% | [4] -18.1% | [5] 14.1% | [6] 44.5%

Cc1ccc(S(=O)(=O)Nc2nc3ccccc3c(=O)n2C2CCCCC2)cc1
inactive: [1] 27.2% | [2] 11.3% | [3] -43.2% | [4] 2.1% | [5] -19.5% | [6] -3.5%

Cc1ccc(S(=O)(=O)Oc2nc3nc4ccccc4nc3nc2OS(=O)(=O)c2ccc(C)cc2)cc1
inactive: [1] -3.5% | [2] -2% | [3] 3.7% | [4] -10.5% | [5] 3.5% | [6] -3.95%

CC(C)Cn1cnc2c(Cl)nc3ccccc3c21
inactive: [1] -38.5% | [2] 20.4% | [3] 23.4% | [4] 0.25% | [5] 33.5% | [6] -11.8%

O=C1CCC(=O)O1
inactive: [1] -8.6% | [2] 17% | [3] -11.7% | [4] 6.45% | [5] 3.95% | [6] -51.9%

CC/C(C)=C1/CC(C)(C)N=C1C
inactive: [1] -11.7% | [2] -43.5% | [3] -10% | [4] -20.6% | [5] -12.2% | [6] -22.6%

Cc1cccc2c1CCC21OC(=O)c2c1ccc1ccccc21 (centres undefined)
inactive: [1] 10.9% | [2] 2.7% | [3] 6.3% | [4] 17.1% | [5] 15.2% | [6] 15.1%

Cc1ccc(NC(=O)OCC(F)(F)F)cc1NC(=O)OCC(F)(F)F
inactive: [1] 1.9% | [2] 29.3% | [3] 26.1% | [4] -0.9% | [5] 16.8% | [6] 1.95%

O=C(O)c1cc2c(c(C(=O)O)c1O)CCCC2
inactive: [1] 11.3% | [2] -19.6% | [3] 9.95% | [4] -23.2% | [5] -6.35% | [6] -4.85%

C=CCN1COc2c(cc3c4c(cccc24)C(=O)O3)C1
inactive: [1] -0.25% | [2] -4.25% | [3] 10.1% | [4] 8.35% | [5] 6.35% | [6] 8.35%

CC1(C)NC(=S)N(O)C1(C)C
inactive: [1] 0.1% | [2] -5.65% | [3] -19.8% | [4] -11.9% | [5] 10.8% | [6] -4.8%

CCCCS/C=C\C(=O)OCC
inactive: [1] 18.9% | [2] -22.8% | [3] -8.5% | [4] -44% | [5] 0.15% | [6] -15.4%
